Records with an inconclusive call do not appear. Entries that show only a call come without a potency. Calls of active or inactive are those of the source. Calls follow the shape of the full dose curve.
These molecules were tested against Acetylcholinesterase (Homo sapiens) (UniProt P22303) (assay: Acetylcholinesterase (AChE) small molecule antagonists: fluorescence cell-based qHTS assay (AID 1347398; also: nearly all actives have a fitted effect of over 50% in size)). Settings: SH-SY5Y cells; Potency: AChE activity; outcome: AChE activity; series mostly up to 115 µM.
Acetylcholinesterase (Homo sapiens), sequence (P22303 whole entry, looked up): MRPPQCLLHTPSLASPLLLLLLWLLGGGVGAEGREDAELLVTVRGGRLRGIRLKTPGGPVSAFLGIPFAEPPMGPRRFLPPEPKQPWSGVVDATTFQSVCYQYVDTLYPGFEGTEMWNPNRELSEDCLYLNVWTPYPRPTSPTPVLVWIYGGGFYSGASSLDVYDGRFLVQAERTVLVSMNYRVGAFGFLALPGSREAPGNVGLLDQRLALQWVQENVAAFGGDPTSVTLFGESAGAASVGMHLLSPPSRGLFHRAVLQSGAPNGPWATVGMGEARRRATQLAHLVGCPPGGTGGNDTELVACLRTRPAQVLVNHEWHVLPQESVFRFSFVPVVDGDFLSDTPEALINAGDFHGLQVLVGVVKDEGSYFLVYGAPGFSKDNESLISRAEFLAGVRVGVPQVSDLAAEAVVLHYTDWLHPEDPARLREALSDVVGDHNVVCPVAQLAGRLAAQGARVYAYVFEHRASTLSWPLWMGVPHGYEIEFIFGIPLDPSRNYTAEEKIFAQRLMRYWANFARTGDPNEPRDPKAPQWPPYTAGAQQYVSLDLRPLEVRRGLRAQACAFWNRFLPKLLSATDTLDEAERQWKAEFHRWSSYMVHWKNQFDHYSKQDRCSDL
Description: National Center for Advancing Translational Sciences [NCATS]
Division of Preclinical Innovation [DPI]
U.S. Environmental Protection Agency [EPA]
National Institutes of Environmental Health Sciences [NIEHS]
National Toxicology Program [NTP]
U.S. Food and Drug Administration [FDA]
Acetylcholinesterase (AChE) is the primary cholinesterase in the body that hydrolyzes a key neurotransmitter, acetylcholine. Inhibition of AChE activity can lead to neurotoxicity. Known inhibitors of AChE include organophosphorous pesticides (OP), chemical warfare agents, drugs, and various phytochemicals.
A homogenous cell-based assay using Amplitetrade mark Fluorimetric Acetylcholinesterase Assay Kit *Green Fluorescence* (AAT Bioquest, Sunnyvale, CA) was used to evaluate the chemicals in the Tox21 10K library that inhibit AChE activity. The assay uses Thiolite Green to quantify the thiocholine produced from the hydrolysis of acetylthiocholine by AChE from the SH-SY5Y cells. AChE can hydrolyze acetylthiocholine to create thiocholine. Thiolite Green is fluorescent when reacting with thiocholine. It has spectral properties similar to those of fluorescein. The fluorescence intensity of Thiolite Green is used to measure AChE activity. Its signal can be easily read by a fluorescence microplate reader at Ex/Em = 490/520 nm.
Tox21 Assay Protocol Summary:
For cell-based AChE assay, 2,000 SH-SY5Y cells in 4 uL/well were dispensed into black, clear-bottom 1536-well plates using a Multidrop Combi (Thermo Scientific) dispenser. The assay plates were incubated overnight at 37 C to allow cells to attach to the wells, followed by the transfer of 23 nL compound or DMSO (vehicle control) by a Pintool station (Wako Automation, CA). The plates were incubated for 30 min at 37 C and 5% CO2, followed by the addition of 4 uL of detection cocktail solution (ThioliteGreen, acetylthiocholine) into each well using Flying Reagent Dispenser (Beckman Coulter, CA) and then following 40 min incubation at room temperature. Fluorescent intensity (Ex/Em = 490/520 nm) was measured using an Envision plate reader (PerkinElmer, MA).
`Cn1c(=O)c2c(ncn2CCO)n(C)c1=O` was tested, and the Potency was “inactive”.
`CC(C)(c1ccccc1)c1ccccc1` was tested, and the Potency was “inactive”.
In the case of `CC(C)CCCCCCc1ccc(OCCOCCO)cc1`, the Potency is reported as “inactive”.
With `Cc1ccc(Cl)cc1N` the Potency was “inactive”.
`O=P(OC(CCl)CCl)(OC(CCl)CCl)OC(CCl)CCl` was tested, and the Potency was “inactive”.
`COC(=O)C(C)Oc1ccc(Oc2ncc(C(F)(F)F)cc2Cl)cc1` (stereo not given) was tested, and the Potency was “inactive”.
With `CCCCc1nc(Cl)c(CO)n1Cc1ccc(-c2ccccc2-c2nn[nH]n2)cc1` the Potency was “inactive”.
`NC(=O)NNC(N)=O` was tested, and the Potency was “inactive”.
`CC1=C2[C@@H]([C@H](C)CC[C@H]2/C=C(\C)C(=O)O)[C@H](O)C1` was tested, and the Potency was “inactive”.
With `CC(C)(CO)[C@@H](O)C(=O)NCCC(=O)O` the Potency was “inactive”.
In the case of `COc1ccc(C(c2ccc(OC)cc2)C(Cl)(Cl)Cl)cc1`, the Potency is reported as “inactive”.
`NC(=S)Nc1cccc2ccccc12` was tested, and the activity change, negative = inhibition was -3.97% [at 10.5 µM] (inactive).
With `Nc1ccn([C@@H]2O[C@H](CO)[C@@H](O)C2O)c(=O)n1` (stereo not given in full) the Potency was “inactive”.
In the case of `Cc1onc(-c2ccccc2)c1C(=O)Cl`, the Potency is reported as “inactive”.
For `Cn1c(N)nc2nc[nH]c2c1=O`, the Potency was “inactive”.
For `CC(C)C(=O)OC/C=C/c1ccccc1`, the Potency was “inactive”.
With `CCOC(=O)Cc1cccc2ccccc12` the Potency was “inactive”.
In the case of `S=c1nccc[nH]1`, the Potency is reported as “inactive”.
With `COC(=O)c1nc(Cl)c(Cl)nc1N` the Potency was “inactive”.
`CO[C@]1(NC(=O)CSC(F)F)C(=O)N2C(C(=O)O)=C(CSc3nnnn3CCO)CO[C@H]21` was tested, and the Potency was “inactive”.
With `Oc1ccc(Oc2ccccc2)cc1` the Potency was “inactive”.
In the case of `CCOC(=O)C1=NN(c2ccccc2)C(=O)C1`, the Potency is reported as “inactive”.
In the case of `CC(O)(P(=O)(O)O)P(=O)(O)O`, the Potency is reported as “inactive”.
In the case of `C[C@]12CCC(=O)C=C1CC[C@@H]1[C@@H]2CC[C@@]2(C)[C@H]1CC[C@]2(O)C(=O)CO`, the Potency is reported as “inactive”.
For `CC(C)(C)NCC(O)c1ccc(O)c(CO)c1` (stereo not given), the Potency was “inactive”.
For `C=C(C)c1cccc(C(C)(C)N=C=O)c1`, the Potency was “inactive”.
With `CCCCCCCC/C=C\CCCCCCCCN` the Potency was “inactive”.
`CO[Si](CCCn1c(=O)n(CCC[Si](OC)(OC)OC)c(=O)n(CCC[Si](OC)(OC)OC)c1=O)(OC)OC` was tested, and the Potency was “inactive”.
`O=C1OC(=O)c2c(Cl)c(Cl)c(Cl)c(Cl)c21` was tested, and the Potency was “inactive”.
With `Cc1cccc2c1cc1ccc3cccc4ccc2c1c34` the Potency was “inactive”.
With `c1ccc(COCc2ccccc2)cc1` the Potency was “inactive”.
In the case of `O=c1[nH]c(=O)c2cn[nH]c2[nH]1`, the Potency is reported as “inactive”.
With `C=CC(=O)OCCOC(=O)CCC(=O)O` the Potency was “inactive”.
With `Oc1ccc2c(c1)-c1ccccc1C2` the Potency was “inactive”.
In the case of `CCCCCCCCCCCCCCCCC(=O)O`, the Potency is reported as “inactive”.
For `CCC(=O)c1c(O)cc(O)cc1O`, the Potency was “inactive”.
`CCCCN(CCO)CCCC` was tested, and the Potency was “inactive”.
`C[C@]12CC[C@H]3[C@@H](CCC4=CC(=O)CC[C@@]43C)[C@@H]1CC[C@@H]2C(=O)CO` was tested, and the Potency was “inactive”.
In the case of `COc1ccc([C@@H]2Sc3ccccc3N(CCN(C)C)C(=O)[C@@H]2OC(C)=O)cc1`, the Potency is reported as “inactive”.
`O=C(O)c1nc(Cl)c(Cl)c(Cl)c1Cl` was tested, and the Potency was “inactive”.
